NALP1 yeast inh – NALP1 inflammasome inhibitors in reconstituted yeast, colorimetric, S. cerevisiae, triplicate retest; inhibition, % at 10 µM; S. cerevisiae NALP1/ASC/caspase-1 growth, X-gal OD620, 72 h; 280,000 tested, 0.61% active; in the data active = inhibition mostly above about 24%, no sharp cut-off; inactive = mostly below about 32%
PfHsp90 set2 – growth inhibition of PfHsp90-expressing yeast, primary screen, antimalarial PfHsp90 inhibitor project, S. cerevisiae, BacTiter-Glo luminescence, single point, set 2; BacTiter-Glo ATP, 48 h; yeast lacking PDR1 and PDR3 efflux regulators; inhibition, % at 9.4 µM; AID 504621, 2011; 310,000 tested, 0.32% active;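 active = every replicate shows inhibition above about 80%, whatever the replicate mean, limit read from the data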
NALP3 yeast inh – NALP3 inflammasome inhibitors in reconstituted yeast, primary screen, luminescence, uHTS; AID 2825, 2010; Yeast reconstituted NLRP3/ASC/caspase-1, beta-gal luminescence, 24 h; 330,000 tested, 0.39% active; inhibition, % at 10 µM;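 active = inhibition of 50% or more; inactive = inhibition below 50%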
TIM10 inh – growth inhibitors of isogenic TIM10 control yeast, primary screen, counter-screen for tim10-1 yeast inhibitor project, luminescence, uHTS | 330,000 tested, 1.4% active | S. cerevisiae TIM10 strain growth, BacTiter-Glo luminescence, 24 h | inhibition, % at 10 µM;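 active = inhibition of 40% or more at the single tested concentration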;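 also: wild-type TIM10 isogenic control strain grown at permissive 25 °C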
tim10-1 inh – growth inhibitors of tim10-1 mutant yeast, primary screen, luminescence, uHTS. S. cerevisiae tim10-1 ts strain growth, BacTiter-Glo, 24 h. inhibition, % at 20 µM. 330,000 tested, 2.2% active. AID 463190, 2010;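 active = inhibition of at least 40%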;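 also: mutant grown at 25 °C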
tim23-1 inh – growth inhibitors of tim23-1 mutant yeast, primary screen, luminescence, uHTS | inhibition, % at 20 µM | AID 463212, 2010 | S. cerevisiae tim23-1 growth, BacTiter-Glo luminescence, 24 h | 330,000 tested, 1.3% active;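 active = growth inhibition of the mutant yeast at or above 50%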;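 also: temperature-sensitive mutant grown at 25 °C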
tim10-1 conf – growth inhibitors of tim10-1 mutant yeast, confirmation, single concentration, luminescence, S. cerevisiae | S. cerevisiae tim10-1 ts strain growth, BacTiter-Glo, 24 h | 7,400 tested, 56% active | shares compounds with tim10-1 inh | inhibition, % at 20 µM;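 active = inhibition of yeast growth at or above a set limit in either of two repeat tests at 20 µM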;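 also: tim10-1 mutant grown at permissive 25 °C to find synthetic lethal compounds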
TIM10 conf – growth inhibitors of wild-type TIM10 yeast, confirmation, counter-screen for tim10-1 synthetic lethality project, single concentration, luminescence, S. cerevisiae. shares compounds with TIM10 inh. S. cerevisiae tim10 strain growth, BacTiter-Glo luminescence, 24 h. inhibition, % at 10 µM. 4,600 tested, 63% active. AID 463215, 2010;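 active = inhibition of yeast growth at or above a set limit in either of two replicates at 10 µM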; also: this counterscreen used the strain with wild-type TIM10
tim23-1 confirm – tim23-1 mutant yeast growth inhibitors, confirmation, luminescence, single concentration; 4,400 tested, 83% active; S. cerevisiae tim23-1 growth, BacTiter-Glo luminescence, 24 h; AID 463218, 2010; shares compounds with tim23-1 inh; inhibition, % at 20 µM;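 active = inhibition above about 39% in either of two replicate wells at 20 µM, limit read from the data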;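 also: temperature-sensitive tim23-1 mutant grown at 25 °C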
Each line names hits and unclear results; the compound was inactive in the other large screens (follow-up assays come after a bar, where shown). Hits are enriched below; roughly 4.1% of the tested compounds scored in any of these assays.

COc1ccc(CN2CCNC(=O)C2CC(=O)NC2CCCC2)c(C)c1C (centres undefined)	none
COc1ccc(S(=O)(=O)NCC2CCC(C(=O)NCCCN3CCCC3=O)CC2)cc1 (centres undefined)	none
CC(C)C1N=C(c2ccc3c(c2)OCO3)CC(c2ccccc2O)N1 (centres undefined)	none
NNC(=O)c1nc(-c2ccccc2)cc(-c2ccccc2)n1	tim10-1 inh 42, tim23-1 inh 63 | tim10-1 conf inactive | tim23-1 confirm 67
O=C(O)c1cccc(Nc2ncnc3c2cnn3-c2ccccc2)c1	none
O=[N+]([O-])c1cccc(C2NCC(c3ccccc3Cl)c3c2[nH]c2ccccc32)c1 (centres undefined)	TIM10 inh 63, tim10-1 inh 59, tim23-1 inh 58 | tim10-1 conf 52 | TIM10 conf 58 | tim23-1 confirm 76
CCOc1cccc(NC(=O)/C(C#N)=C/c2cccnc2)c1	TIM10 inh 42, tim10-1 inh 52, tim23-1 inh 79 (no result: NALP1 yeast inh) | tim10-1 conf 55 | TIM10 conf 56 | tim23-1 confirm 77
O=C(Oc1ccc(=O)n(-c2ccccc2)n1)c1ccc(F)cc1	none
CN(C(=O)c1cccc(NC(=O)Cc2ccc(NC(=O)C3CCCN(C(=O)CCc4ccccc4)C3)cc2)c1)C1CCCCC1 (centres undefined)	none (no result: NALP1 yeast inh, NALP3 yeast inh, TIM10 inh, tim10-1 inh, tim23-1 inh)
CC(=O)c1ccc(NC(=O)c2noc(C(C)C)c2[N+](=O)[O-])cc1	none
O=C(CN1CCCCC1)N/N=C/c1cccc(Cl)c1	none
O=C(NC(=S)NCCc1ccccc1)c1ccco1	TIM10 inh 48, tim10-1 inh 42, tim23-1 inh 56 | tim10-1 conf inactive | TIM10 conf inactive | tim23-1 confirm 48
Cc1ccc(C)c(NC(=S)NNC(=O)c2csc3c2CCCC3)c1	none
COc1ccc(-c2csc(N)n2)cc1	none
O=C(Nc1ccncc1)c1cc(-c2ccccn2)nc2ccccc12	none
Cc1ccc(-c2nc(-c3cccnc3)no2)cc1	none
CC#Cc1cc2c(cc1O)CCC1C2CCC2(C)C(O)CCC12 (centres undefined)	none (no result: NALP1 yeast inh, NALP3 yeast inh, TIM10 inh, tim10-1 inh, tim23-1 inh)
Cc1ccc(-c2nc3sc4c(c3c(=O)n2N)CCCC4)cc1	none
Cc1ccc(OCc2nc(-c3ccccn3)no2)c(Br)c1	none
Cc1cc(C)c(S(=O)(=O)/N=C2\C=C(Nc3ccc(C(=O)O)cc3)C(=O)c3ccccc32)c(C)c1	tim10-1 inh 43, tim23-1 inh 60 | tim10-1 conf 35 | tim23-1 confirm 63
Cc1cc(N/N=C/c2ccccc2O)nc(-c2ccccc2O)n1	TIM10 inh 41, tim10-1 inh 50 | tim10-1 conf 32 | TIM10 conf inactive
COc1ccccc1NS(=O)(=O)c1ccc(C)c(C(=O)NCC(c2cccs2)N2CCOCC2)c1 (centres undefined)	none (no result: NALP1 yeast inh, NALP3 yeast inh, TIM10 inh, tim10-1 inh, tim23-1 inh)
CCC(C)Nc1nc(N)c([N+](=O)[O-])c(Nc2ccccc2OC)n1 (centres undefined)	tim10-1 inh 43, tim23-1 inh 53 | tim10-1 conf inactive | tim23-1 confirm 49
O=C(NCc1ccncc1)C(=O)NCC1OCCN1S(=O)(=O)c1cc(F)ccc1F (centres undefined)	none
Oc1ccc(/C=C/c2nc(-c3ccccc3O)n(-c3ccccc3)n2)cc1	tim10-1 inh 60, tim23-1 inh 59 (no result: PfHsp90 set2) | tim10-1 conf 51 | tim23-1 confirm 64
CCC(=Nc1ccccc1OC)C1=C(O)CC(c2ccccc2)CC1=O (centres undefined)	none
Cc1ccc(C(=O)C(C)N(C(=O)c2ccc(Cl)cc2Cl)N2C(=O)CCCC2=O)cc1 (centres undefined)	none
